This is a sample that favours compounds with a hit; in the whole collection about 4.2% have one here.
DAX1 inh: DAX1 (NR0B1) inhibition, primary screen. hit rate 1.1% among 370,000. HEK293T StAR-luciferase reporter, SF-1/DAX-1 repression relief. inhibition, % at 6.8 µM;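 active = inhibition above the mean over all tested compounds plus 3 SD, cut at about 3.6% in these data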;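 note: 0% = DAX-1 cells with DMSO and 100% = cells lacking DAX-1 with DMSO; higher inhibition means more luminescence from relief of DAX-1 repression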
hgDAF12 agonist: activates the H. glycines DAF-12 receptor ligand-binding domain. hit rate 1.8% among 370,000. AID 687014. HEK293 GAL4-hgDAF12 UAS-luciferase reporter, agonist luminescence; normalized to butyrate control. activation, % at 6.8 µM;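 active = activation above a cutoff set at the mean of all screened compounds plus 3 SD, cut at about 10% in these data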;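 note: 0% = DMSO wells and 100% = sodium butyrate wells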
hcDAF12 agonist: activates DAF-12 receptor from parasite H. contortus. HEK293 hcDAF-12 lit1-tk-luc reporter, luminescence; 0% DMSO, 100% Δ7-dafachronic acid. hit rate 1.4% among 370,000. activation, % at 6.8 µM;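 active = activation above the mean of all tested compounds plus 3 SD, cut at about 5.5% in these data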;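 note: 100% = response to 3 µM Δ7-dafachronic acid high control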
ssDAF12 agonist: activates DAF-12 receptor from parasite S. stercoralis. HEK293 ssDAF-12/GRIP1 lit1-tk-luc reporter, luminescence; % of 3 µM dafachronic acid response. activation, % at 6.8 µM. hit rate 1% among 370,000. AID 652126;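 active = activation above the mean over all tested compounds plus 3 SD, cut at about 0.9% in these data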;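 note: 0% = DMSO-only wells and 100% = 3 µM delta7-dafachronic acid wells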
SMARCA2 activ: increases SMARCA2 function in MMTV reporter cells | hit rate 1% among 370,000 | activation, % at 9.1 µM | AID 652017 | MG213 cells, MMTV-luciferase reporter, dexamethasone, overnight; in the data active = activation above about 7.8%;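 note: 0% = vehicle wells and 100% = reference activator wells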
hgDAF12 conf: hgDAF-12 agonism, confirmation assay; activation, % at 6.8 µM; HEK293 GAL4-hgDAF12 luciferase reporter, agonist mode; percent of butyrate response; shares compounds with hgDAF12 agonist; hit rate 80% among 3,300;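 active = mean activation over triplicate wells above the hit cutoff derived from the earlier primary screen, cut at about 11% in these data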;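 note: 0% = DMSO low control and 100% = 2 mM sodium butyrate high control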
LXR ag 2: activates human LXR-beta, counter-screen for DAF-12 agonists. shares compounds with hgDAF12 agonist. HEK293 Gal4-LXR luciferase reporter, 24 h. activation, % at 6.8 µM. 3,300 tested, under 10 active;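 active = mean activation of the triplicate above a set limit carried over from the primary screen, none filed active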
Target sequence (P55055 whole entry, looked up, the tested form may be a part): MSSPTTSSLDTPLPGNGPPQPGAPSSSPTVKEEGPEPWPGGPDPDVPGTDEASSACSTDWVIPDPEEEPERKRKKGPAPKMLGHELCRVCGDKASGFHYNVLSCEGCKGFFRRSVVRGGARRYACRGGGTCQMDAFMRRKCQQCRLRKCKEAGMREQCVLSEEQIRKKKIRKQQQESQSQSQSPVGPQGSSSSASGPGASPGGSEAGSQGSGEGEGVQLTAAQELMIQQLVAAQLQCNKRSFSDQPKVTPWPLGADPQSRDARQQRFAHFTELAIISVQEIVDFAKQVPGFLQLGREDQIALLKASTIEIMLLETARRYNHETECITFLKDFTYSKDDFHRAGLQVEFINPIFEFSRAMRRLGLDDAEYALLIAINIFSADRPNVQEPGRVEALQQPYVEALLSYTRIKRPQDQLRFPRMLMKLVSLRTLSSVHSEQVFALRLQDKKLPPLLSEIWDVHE
Active calls of the source: *.

For O=C(O)c1cc(-c2ccc(N3CCOCC3)cc2)nn1-c1ccc(F)cc1F the results were DAX1 inh -0.4, hgDAF12 agonist 16.9*, hcDAF12 agonist -0.6, ssDAF12 agonist -1.6, SMARCA2 activ 1.4, hgDAF12 conf 0.5 and LXR ag 2 -0.1.
For COc1cccc(/C=C/c2ccccn2)c1O the results were DAX1 inh 3.5, hgDAF12 agonist 16.0*, hcDAF12 agonist 4.7, ssDAF12 agonist 0.1, SMARCA2 activ 1.6, hgDAF12 conf 13.6* and LXR ag 2 0.6.
For O=C(OC12CCCN(C1)/C(=C/c1cccnc1)C2)c1ccco1 (stereo unspecified) the results were DAX1 inh -0.8, hgDAF12 agonist -4.0, hcDAF12 agonist -1.5, ssDAF12 agonist -0.7 and SMARCA2 activ -3.2.
Screening O=C(CCCN1CCOCC1)c1ccc2c(c1)OCCO2 returned DAX1 inh 3.4, hgDAF12 agonist 17.4*, hcDAF12 agonist 3.4, ssDAF12 agonist 0.0, SMARCA2 activ 4.2, hgDAF12 conf 13.9* and LXR ag 2 0.5.
Cc1[nH]c2ccccc2c1/C=N/NC(=O)c1cccs1 was read as DAX1 inh 1.9, hgDAF12 agonist 14.0*, hcDAF12 agonist 6.1*, ssDAF12 agonist 0.9*, SMARCA2 activ 2.1, hgDAF12 conf 4.6 and LXR ag 2 0.1.
COc1ccc2occ(C(=O)c3cccs3)c2c1 was read as DAX1 inh 0.5, hgDAF12 agonist 15.0*, hcDAF12 agonist 4.4, ssDAF12 agonist -0.8, SMARCA2 activ 1.9, hgDAF12 conf 13.2* and LXR ag 2 0.4.
`O=C(Nc1ccc(F)cc1F)Nc1ccc(F)cc1F` gave DAX1 inh -0.1, hgDAF12 agonist -3.3, hcDAF12 agonist -2.2, ssDAF12 agonist -1.7 and SMARCA2 activ 1.3.
Screening O=C(NCc1ccc(Cl)cc1)C(=O)NCC1OCCN1S(=O)(=O)c1cccs1 (stereo unspecified) returned DAX1 inh 1.0, hgDAF12 agonist -1.7, hcDAF12 agonist -2.2, ssDAF12 agonist -1.1 and SMARCA2 activ -0.4.
Screening O=C(COc1cc(F)ccc1[N+](=O)[O-])NCCN1C(=O)CSC1=O returned DAX1 inh -0.3, hgDAF12 agonist 23.2*, hcDAF12 agonist -1.8, ssDAF12 agonist -0.7, SMARCA2 activ -1.1, hgDAF12 conf -1.3 and LXR ag 2 0.0.
`Cc1ccc2nc(NC(=O)c3ccco3)sc2c1` gave DAX1 inh 0.8, hgDAF12 agonist -2.3, hcDAF12 agonist 2.5, ssDAF12 agonist -1.7 and SMARCA2 activ 1.1.
`CCC[C@H]1[C@@H](OC(=O)NCCc2ccccc2)CC[C@@]23CCCN2C(=O)CCC[C@@H]13` gave hgDAF12 agonist -3.9, hcDAF12 agonist 0.0 and ssDAF12 agonist -1.7.
Screening CCOc1ccc(-n2c(COc3ccccc3)nnc2SCc2nc3ccccc3[nH]2)cc1 returned DAX1 inh 0.6, hgDAF12 agonist -0.9, hcDAF12 agonist -1.8, ssDAF12 agonist -1.8 and SMARCA2 activ -5.1.
For S=C(Nc1ccccc1Br)OCCN1CCCC12CCC(c1ccccc1)CC2 (stereo unspecified) the results were hgDAF12 agonist -0.8, hcDAF12 agonist 0.8 and ssDAF12 agonist -2.0.
`COC(=O)c1ccc(COc2ccc(/C=N/Nc3cccc(C(=O)O)c3)cc2)cc1` gave DAX1 inh 1.5, hgDAF12 agonist 17.0*, hcDAF12 agonist 3.5, ssDAF12 agonist 1.4*, SMARCA2 activ 7.3, hgDAF12 conf 13.3* and LXR ag 2 0.5.
`CCOc1ncccc1C(=O)OCc1ccc(C(=O)OC)cc1` gave DAX1 inh 0.8, hgDAF12 agonist 14.8*, hcDAF12 agonist 3.0, ssDAF12 agonist 0.6, SMARCA2 activ 4.8, hgDAF12 conf 12.3* and LXR ag 2 0.2.
Cc1ccc(-c2nnc(SCc3ccccc3F)o2)cc1 was read as DAX1 inh 3.5, hgDAF12 agonist 15.8*, hcDAF12 agonist 5.7*, ssDAF12 agonist 0.5, SMARCA2 activ 4.4, hgDAF12 conf 15.0* and LXR ag 2 0.8.
`COc1ccc(C2CC(c3ccncc3)=NN2c2ccc(S(N)(=O)=O)cc2)cc1` (stereo unspecified) gave DAX1 inh 2.9, hgDAF12 agonist 26.1*, hcDAF12 agonist 4.5, ssDAF12 agonist 0.5, SMARCA2 activ 0.0, hgDAF12 conf 21.5* and LXR ag 2 0.6.
Screening CCOC(=O)/C=C/c1cccc(C)c1O returned DAX1 inh 4.5*, hgDAF12 agonist 13.8*, hcDAF12 agonist 0.7, ssDAF12 agonist -0.2, SMARCA2 activ 0.5, hgDAF12 conf 12.2* and LXR ag 2 0.4.
For Cc1ccc(C(=O)c2coc3ccc(O)c(Cl)c23)cc1 the results were DAX1 inh 3.0, hgDAF12 agonist 16.8*, hcDAF12 agonist 4.0, ssDAF12 agonist 0.0, SMARCA2 activ 3.1, hgDAF12 conf 13.2* and LXR ag 2 0.5.
Screening CN1C(=O)[C@@]2(O[C@H]3c4ccccc4C=CN3C3=C2C(=O)CCC3)c2ccccc21 returned DAX1 inh -0.8, hgDAF12 agonist 0.4, hcDAF12 agonist -1.8, ssDAF12 agonist -0.9 and SMARCA2 activ -3.2.
For O=c1[nH]nc2c3ccccc3occ1-2 the results were DAX1 inh 1.1, hgDAF12 agonist 0.6, hcDAF12 agonist 0.2, ssDAF12 agonist -1.1 and SMARCA2 activ -7.5.
For Cn1c(=O)c2cc(S(=O)(=O)N3CCN(CCO)CC3)ccc2n(C)c1=O the results were DAX1 inh 1.4, hgDAF12 agonist 3.8, hcDAF12 agonist -0.1, ssDAF12 agonist -1.1 and SMARCA2 activ -1.7.
For O=C(NCCc1ccccc1)c1ccc(-c2ccccc2C(F)(F)F)o1 the results were DAX1 inh 0.5, hgDAF12 agonist 1.7, hcDAF12 agonist 0.1, ssDAF12 agonist -0.9 and SMARCA2 activ 1.3.
Screening Cc1cc(C(=O)NC2=NCCS2)cs1 returned DAX1 inh 2.6, hgDAF12 agonist 16.8*, hcDAF12 agonist 5.1, ssDAF12 agonist -0.1, SMARCA2 activ 4.4, hgDAF12 conf 15.3* and LXR ag 2 0.6.
Cc1ccccc1-c1nnc2c3ccccc3c(C)nn12 was read as DAX1 inh -0.3, hgDAF12 agonist -0.6, hcDAF12 agonist -2.2, ssDAF12 agonist -0.9 and SMARCA2 activ 3.5.
C/C(=N/NC(=O)c1ccccc1)c1ccc(NC(=O)C(F)(F)F)cc1 was read as DAX1 inh 2.3, hgDAF12 agonist 14.5*, hcDAF12 agonist 3.9, ssDAF12 agonist -0.2, SMARCA2 activ 3.1, hgDAF12 conf 5.3 and LXR ag 2 0.2.
Screening CC(C)C[C@H]1COc2cc(Br)ccc2S(=O)(=O)N1Cc1cn(Cc2ccc(Br)cc2)nn1 returned DAX1 inh -0.2, hgDAF12 agonist 0.2, hcDAF12 agonist -0.5, ssDAF12 agonist -1.7 and SMARCA2 activ 3.5.

Assay outcomes from PubChem BioAssay.
